Measurements taken from PubChem BioAssay (Tox21).
Records with an inconclusive call do not appear. The source made the active and inactive calls. Unless noted, calls come from the whole dose curve; as a rule, active = well fitted curve in the direction sought with a large enough effect in the repeat runs; inconclusive = weak or mixed curves; inactive = no such curve, though single readings can be large; an effect the other way counts as inactive or inconclusive.

How the values were obtained:
[1] = qHTS assay to identify small molecule antagonists of the sonic hedgehog signaling (Shh) pathway (AID 1259369; calls by dose curve; note: nearly all actives have a fitted effect of over 45% in size)
Method in brief: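 NIH/3T3-derived Gli1-Luc reporter cells plated 4 h, dosed with compound, then stimulated with conditioned medium for 24 h at 37 C. Firefly luciferase luminescence read after 30 min with detection reagent at room temperature.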

[2] = qHTS assay to identify small molecule antagonists of the estrogen receptor beta (ER-beta) signaling pathway - cell viability counter screen (AID 1259382); note: series mostly up to about 92 µM; nearly all actives have a fitted effect of over 55% in size
Method in brief: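 ER-beta-UAS-bla HEK293T cells in 2% charcoal-stripped FBS medium, treated with compound plus 1 nM 17-beta-estradiol for 16 h at 37C. Viability read by CellTiter-Glo luminescence after 30 min at room temperature in the same wells.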

[3] = qHTS assay to identify small molecule agonists or antagonists of the thyroid stimulating hormone receptor (TSHR) signaling pathway - wild type cell line counter screen (AID 1259384; calls by dose curve)
Method in brief: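 Wild-type HEK293 cells were plated 18 h at 37 C/5% CO2, pin-dosed with compound plus Ro20-1724 medium, held 30 min at room temperature, then given cAMP-d2 and anti-cAMP-cryptate; fluorescence was read after 1 h. Fifteen concentrations, triplicate.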

[4] = molecular target: Thyrotropin receptor (Homo sapiens) (UniProt P16473); experiment: qHTS assay to identify small molecule antagonists of the thyroid stimulating hormone receptor (TSHR) signaling pathway (AID 1259385; calls by dose curve; note: nearly all actives have a fitted effect of over 20% in size; note: potency is the fitted concentration of half-maximal effect)
Method in brief: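 TSHR-HEK293 cells were plated and held 18 h at 37C/5% CO2, then given compound plus Ro20-1724 and stimulated with TSH at 1.5 ng/mL final. After 30 min at room temperature, cAMP was detected with cAMP-d2/anti-cAMP-cryptate (1 h) by fluorescence.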

[5] = qHTS assay to identify small molecule agonists of the estrogen receptor alpha (ER-alpha) signaling pathway in the presence of an antagonist - cell viability counter screen (AID 1259386);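 note: cells exposed to compounds for 22 h at 37 °C before the viability read; nearly all actives have a fitted effect of over 30% in size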; note: potency is the fitted concentration of half-maximal effect
Method in brief: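 Cell viability in VM7Luc4E2 cells (endogenous full-length ER-alpha) measured by CellTiter-Fluor fluorescence in the same wells as the luciferase screen. Cells pre-cultured 5 days in charcoal-stripped serum, then treated 22 h with compounds at 15 concentrations plus 10.0nM ICI-182,780.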

[6] = molecular target: Progesterone receptor (Homo sapiens) (UniProt P06401); experiment: qHTS assay to identify small molecule agonists of the progesterone receptor (PR) signaling pathway (AID 1346784; calls by dose curve; note: nearly all actives have a fitted effect of over 30% in size; note: potency is the fitted concentration of half-maximal effect)
Method in brief: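 The screen uses PR-UAS-bla HEK 293T cells in charcoal-stripped serum (2%). Compounds are applied for 16 hr at 37C after a 6 hr pre-incubation, and reporter activity is detected with a FRET beta-lactamase substrate after 2 hr at room temperature.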

[7] = molecular target: Progesterone receptor (Homo sapiens) (UniProt P06401); experiment: qHTS assay to identify small molecule antagonists of the progesterone receptor (PR) signaling pathway (AID 1346795; active = well fitted inhibition curve with a large enough effect in the signal ratio in the repeat runs, not every such curve was filed as active; the % refers to the signal ratio; note: potency is the fitted concentration of half-maximal effect)
Method in brief: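 After 6 hr plating at 37C in 2% stripped-serum medium, PR-UAS-bla HEK293T cells got compounds, then 1 nM R5020. Sixteen hours later, LiveBLAzer substrate was applied for 2 hr at room temperature and fluorescence was recorded.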

[8] = qHTS assay to identify small molecule antagonists of the progesterone receptor (PR) signaling pathway - cell viability counter screen (AID 1346798); note: series mostly up to about 92 µM; nearly all actives have a fitted effect of over 50% in size
Method in brief: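 Viability was determined by ATP-based luminescence (CellTiter-Glo) in PR-UAS-bla HEK293T cells cultured in 2% charcoal-stripped serum and incubated 16 hr with compounds under R5020 stimulation.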

[9] = qHTS assay to identify small molecule agonists of the progesterone receptor (PR) signaling pathway - cell viability counter screen (AID 1346799; calls by dose curve; note: nearly all actives have a fitted effect of over 45% in size)
Method in brief: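 Viability was scored by ATP luminescence (CellTiter-Glo, 30 min, room temperature) in the same wells used for the reporter readout, after 16 hr compound exposure of PR-UAS-bla HEK293T cells.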

[10] = qHTS assay to identify small molecule antagonists of the TGF-beta/Smad signaling pathway - cell viability counter screen (AID 1346824); note: nearly all actives have a fitted effect of over 50% in size
Method in brief: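 SBE-bla HEK 293T cells were plated overnight at 37 C, then given compounds in DMSO plus TGF-beta1 (added as 0.25 ng/mL solution) for 5 hr. After the bla read, CellTiter-Glo was added to the same wells and luminescence read after 30 min at room temperature.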

[11] = qHTS assay to identify small molecule agonists of the TGF-beta/Smad signaling pathway - cell viability counter screen (AID 1346829); note: top concentration of the series differs between compounds; nearly all actives have a fitted effect of over 45% in size
Method in brief: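 Luminescence from CellTiter-Glo, read after a 30 min room-temperature incubation, gives cell viability of SBE-bla HEK 293T cells treated 5 hr with compounds at 37 C.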

[12] = qHTS assay to identify small molecule agonists of the TGF-beta/Smad signaling pathway (AID 1346859; active = well fitted activation curve with a large enough effect in the signal ratio in the repeat runs, not every such curve was filed as active; the % refers to the signal ratio; note: series mostly up to about 77 µM)
Method in brief: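 Dual-wavelength fluorescence (460/530 nm emission) quantified beta-lactamase expression under the Smad binding element in HEK 293T cells following 5 hr compound treatment at 37 C.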

[13] = molecular target: Thyrotropin-releasing hormone receptor (Homo sapiens) (UniProt P34981); experiment: qHTS assay to identify small molecule antagonists of the thyrotropin-releasing hormone receptor (TRHR) signaling pathway (AID 1346877; active = well fitted inhibition curve with a large enough effect in the repeat runs, not every such curve was filed as active; note: series mostly up to about 51 µM)
Method in brief: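 TRHR-expressing HEK293 cells loaded with calcium dye for 2 h at 37 C; compounds pre-incubated 5 min at room temperature before TRH challenge at 1 nM final. Intracellular calcium fluorescence read kinetically for 3 min; 15 concentrations in triplicate.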

[14] = molecular target: Thyrotropin-releasing hormone receptor (Homo sapiens) (UniProt P34981); experiment: qHTS assay to identify small molecule agonists of the thyrotropin-releasing hormone receptor (TRHR) signaling pathway (AID 1346891; calls by dose curve; note: series mostly up to about 58 µM)
Method in brief: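 Kinetic fluorescence (3 min, 1 s intervals) reported intracellular calcium after compound transfer onto TRHR-Hek293 cells pre-loaded with dye for 2 h at 37 °C.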

[15] = molecular target: Estrogen receptor beta (Homo sapiens) (UniProt Q92731); experiment: qHTS assay to identify small molecule agonists of the estrogen receptor beta (ER-beta) signaling pathway (AID 1259377; active = well fitted activation curve with a large enough effect in the signal ratio in the repeat runs, not every such curve was filed as active; the % refers to the signal ratio)
Method in brief: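 Measured by fluorescence intensity from a B/G FRET beta-lactamase substrate (2 h, room temperature) in ER-beta-UAS-bla HEK293T cells treated with DMSO-dissolved compounds for 16 hr at 37C and 5% CO2.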

[16] = qHTS assay to identify small molecule agonists of the androgen receptor (AR) signaling pathway in the presence of an antagonist - cell viability counter screen (AID 1259379);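 note: MDA-kb2 human breast cancer cells carrying an MMTV luciferase reporter; series mostly up to about 92 µM; nearly all actives have a fitted effect of over 25% in size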
Method in brief: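 MDA-kb2 cells (MMTV-luciferase, AR/GR), 3,000/well, 5 h attachment, then 3.0 µM nilutamide (final) and compounds at 15 concentrations. Viability by CellTiter-Fluor fluorescence after 16 h at 37 °C, 0% CO2, in the reporter wells.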

[17] = qHTS assay to identify small molecule agonists of the estrogen receptor beta (ER-beta) signaling pathway - cell viability counter screen (AID 1259380); note: nearly all actives have a fitted effect of over 30% in size; note: potency is the fitted concentration of half-maximal effect
Method in brief: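 ER-beta-UAS-bla HEK293T cells in medium with 2% charcoal-stripped FBS, pre-incubated 6 hr, then treated 16 hr at 37C. Cytotoxicity read in the same wells by CellTiter-Glo luminescence after 30 min at room temperature.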

[18] = molecular target: Estrogen receptor (Homo sapiens) (UniProt P03372); experiment: qHTS assay to identify small molecule agonists of the estrogen receptor alpha (ER-alpha) signaling pathway in the presence of an antagonist (AID 1259383; calls by dose curve; note: top concentration of the series differs between compounds; nearly all actives have a fitted effect of over 15% in size)
Method in brief: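 VM7Luc4E2 cells express endogenous full-length ER-alpha with an ERE-luciferase reporter and were hormone-deprived for 5 days. Compounds at 15 concentrations were added with 10.0nM ICI-182,780 for 22hr at 37C. Luminescence was read with ONE-Glo.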

[19] = molecular target: Estrogen receptor beta (Homo sapiens) (UniProt Q92731); experiment: qHTS assay to identify small molecule antagonists of the estrogen receptor beta (ER-beta) signaling pathway (AID 1259378; active = well fitted inhibition curve with a large enough effect in the signal ratio in the repeat runs, not every such curve was filed as active; the % refers to the signal ratio)
Method in brief: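 ER-beta-UAS-bla HEK293T (GripTite) cells in 2% charcoal-stripped FBS medium were preincubated 6 hr at 37C, dosed with compound, then stimulated with 1 nM E2 (final) for 16 hr; beta-lactamase reporter read by B/G FRET fluorescence after 2 hr substrate loading.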

[20] = molecular target: Androgen receptor (Homo sapiens) (UniProt P10275); experiment: qHTS assay to identify small molecule agonists of the androgen receptor (AR) signaling pathway in the presence of an antagonist (AID 1259381; calls by dose curve; note: nearly all actives have a fitted effect of over 15% in size)
Method in brief: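 MDA-kb2 cells carrying MMTV-luciferase (AR/GR responsive), 3,000 cells/well, co-treated with 3.0 uM nilutamide final. Compounds at 15 concentrations, 16 hr at 37C without CO2. Luciferase luminescence read after 30 min with ONE-Glo.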

Measured: Potency

Sequence of Progesterone receptor (Homo sapiens) (P06401 whole entry, looked up): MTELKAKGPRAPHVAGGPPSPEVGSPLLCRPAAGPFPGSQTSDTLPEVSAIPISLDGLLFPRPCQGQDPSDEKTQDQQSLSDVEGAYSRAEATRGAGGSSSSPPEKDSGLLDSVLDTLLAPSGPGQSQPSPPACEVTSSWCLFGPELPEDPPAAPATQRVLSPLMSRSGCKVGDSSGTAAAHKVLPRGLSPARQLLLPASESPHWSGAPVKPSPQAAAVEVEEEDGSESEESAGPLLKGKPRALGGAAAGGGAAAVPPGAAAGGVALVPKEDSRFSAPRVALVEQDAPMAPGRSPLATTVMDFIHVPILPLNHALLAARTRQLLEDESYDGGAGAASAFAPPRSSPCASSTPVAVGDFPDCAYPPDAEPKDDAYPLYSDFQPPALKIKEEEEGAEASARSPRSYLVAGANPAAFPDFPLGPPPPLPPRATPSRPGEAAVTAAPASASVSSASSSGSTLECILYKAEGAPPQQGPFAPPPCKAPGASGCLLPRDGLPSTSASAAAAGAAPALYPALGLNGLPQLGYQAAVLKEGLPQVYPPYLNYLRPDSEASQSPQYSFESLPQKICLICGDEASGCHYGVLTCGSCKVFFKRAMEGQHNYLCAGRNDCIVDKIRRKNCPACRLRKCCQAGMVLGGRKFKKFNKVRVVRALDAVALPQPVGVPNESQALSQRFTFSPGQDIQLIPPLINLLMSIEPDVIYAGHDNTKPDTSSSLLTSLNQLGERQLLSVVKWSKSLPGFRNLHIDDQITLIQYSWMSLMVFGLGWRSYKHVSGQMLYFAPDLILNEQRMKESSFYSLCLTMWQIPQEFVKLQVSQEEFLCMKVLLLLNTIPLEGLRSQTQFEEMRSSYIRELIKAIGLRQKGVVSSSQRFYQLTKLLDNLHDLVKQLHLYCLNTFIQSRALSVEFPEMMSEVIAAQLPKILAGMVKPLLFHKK
Sequence of Thyrotropin-releasing hormone receptor (Homo sapiens) (P34981 whole entry, looked up): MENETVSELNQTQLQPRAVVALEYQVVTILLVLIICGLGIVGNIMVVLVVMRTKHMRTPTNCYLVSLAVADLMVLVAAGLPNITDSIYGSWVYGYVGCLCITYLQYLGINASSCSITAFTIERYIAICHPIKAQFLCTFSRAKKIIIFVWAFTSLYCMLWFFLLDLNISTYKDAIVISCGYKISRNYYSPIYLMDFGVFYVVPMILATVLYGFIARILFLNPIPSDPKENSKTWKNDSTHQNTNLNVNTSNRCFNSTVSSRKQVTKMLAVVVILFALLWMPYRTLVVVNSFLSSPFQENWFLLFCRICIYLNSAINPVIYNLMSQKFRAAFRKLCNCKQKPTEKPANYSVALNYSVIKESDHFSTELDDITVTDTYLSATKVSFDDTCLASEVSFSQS
Sequence of Estrogen receptor (Homo sapiens) (P03372 whole entry, looked up): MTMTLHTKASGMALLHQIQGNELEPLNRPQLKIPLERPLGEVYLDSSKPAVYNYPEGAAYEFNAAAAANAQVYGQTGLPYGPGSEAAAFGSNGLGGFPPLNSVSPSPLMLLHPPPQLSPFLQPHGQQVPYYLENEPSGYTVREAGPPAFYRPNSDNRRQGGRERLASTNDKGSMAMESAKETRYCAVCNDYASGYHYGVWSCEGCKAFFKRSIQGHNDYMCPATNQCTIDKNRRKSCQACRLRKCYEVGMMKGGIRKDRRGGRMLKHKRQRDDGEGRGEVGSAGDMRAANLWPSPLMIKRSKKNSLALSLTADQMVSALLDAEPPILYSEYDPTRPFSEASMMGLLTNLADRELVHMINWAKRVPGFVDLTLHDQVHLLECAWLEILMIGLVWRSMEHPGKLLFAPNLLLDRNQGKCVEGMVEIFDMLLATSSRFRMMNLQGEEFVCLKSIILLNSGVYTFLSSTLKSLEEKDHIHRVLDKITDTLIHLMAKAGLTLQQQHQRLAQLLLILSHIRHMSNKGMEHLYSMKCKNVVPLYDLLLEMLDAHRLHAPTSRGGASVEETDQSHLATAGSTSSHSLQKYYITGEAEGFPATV
Sequence of Androgen receptor (Homo sapiens) (P10275 whole entry, looked up): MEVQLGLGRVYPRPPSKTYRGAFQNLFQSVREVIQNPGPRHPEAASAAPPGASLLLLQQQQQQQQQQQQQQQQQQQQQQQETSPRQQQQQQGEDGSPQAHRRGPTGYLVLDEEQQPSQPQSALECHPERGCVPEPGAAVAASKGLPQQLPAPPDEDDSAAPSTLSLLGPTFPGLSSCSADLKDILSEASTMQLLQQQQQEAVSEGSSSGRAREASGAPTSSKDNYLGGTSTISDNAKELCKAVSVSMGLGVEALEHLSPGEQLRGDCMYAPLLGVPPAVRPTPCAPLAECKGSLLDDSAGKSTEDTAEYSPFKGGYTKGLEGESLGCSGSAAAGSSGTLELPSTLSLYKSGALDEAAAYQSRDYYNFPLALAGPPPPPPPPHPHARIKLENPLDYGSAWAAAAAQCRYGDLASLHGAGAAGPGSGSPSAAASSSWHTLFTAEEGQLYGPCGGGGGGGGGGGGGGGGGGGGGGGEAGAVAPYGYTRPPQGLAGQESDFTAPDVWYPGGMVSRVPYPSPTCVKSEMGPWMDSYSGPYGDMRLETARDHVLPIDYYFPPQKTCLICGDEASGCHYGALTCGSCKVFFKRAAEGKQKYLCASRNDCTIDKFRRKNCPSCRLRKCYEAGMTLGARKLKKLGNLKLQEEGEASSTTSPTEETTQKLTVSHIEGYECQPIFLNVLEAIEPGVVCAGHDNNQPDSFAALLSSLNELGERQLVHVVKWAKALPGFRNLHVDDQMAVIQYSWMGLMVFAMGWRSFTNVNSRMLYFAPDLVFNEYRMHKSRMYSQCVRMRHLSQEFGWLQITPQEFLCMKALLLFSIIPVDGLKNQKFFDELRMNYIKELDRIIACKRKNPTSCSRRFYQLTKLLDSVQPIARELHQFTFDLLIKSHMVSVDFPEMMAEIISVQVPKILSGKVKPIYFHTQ
Sequence of Thyrotropin receptor (Homo sapiens) (P16473 whole entry, looked up): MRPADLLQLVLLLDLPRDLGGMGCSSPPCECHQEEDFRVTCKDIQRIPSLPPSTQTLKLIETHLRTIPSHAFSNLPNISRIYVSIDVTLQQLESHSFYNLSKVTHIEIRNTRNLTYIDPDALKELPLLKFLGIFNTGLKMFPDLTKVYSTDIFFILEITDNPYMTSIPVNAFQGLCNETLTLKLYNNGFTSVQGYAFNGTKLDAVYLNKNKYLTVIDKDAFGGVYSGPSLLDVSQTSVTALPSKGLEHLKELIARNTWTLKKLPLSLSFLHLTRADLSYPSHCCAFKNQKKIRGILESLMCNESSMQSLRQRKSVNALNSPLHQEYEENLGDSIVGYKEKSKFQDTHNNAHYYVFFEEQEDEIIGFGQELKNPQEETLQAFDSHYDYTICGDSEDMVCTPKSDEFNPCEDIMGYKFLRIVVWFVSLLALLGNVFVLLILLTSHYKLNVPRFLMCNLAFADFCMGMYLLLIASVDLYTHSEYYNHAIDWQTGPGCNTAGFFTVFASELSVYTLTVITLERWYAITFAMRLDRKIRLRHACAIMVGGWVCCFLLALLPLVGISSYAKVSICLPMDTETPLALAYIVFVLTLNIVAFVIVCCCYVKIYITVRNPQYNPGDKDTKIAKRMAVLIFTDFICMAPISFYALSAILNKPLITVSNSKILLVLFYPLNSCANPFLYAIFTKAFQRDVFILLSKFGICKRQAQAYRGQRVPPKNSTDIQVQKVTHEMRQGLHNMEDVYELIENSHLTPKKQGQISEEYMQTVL
Sequence of Estrogen receptor beta (Homo sapiens) (Q92731 whole entry, looked up): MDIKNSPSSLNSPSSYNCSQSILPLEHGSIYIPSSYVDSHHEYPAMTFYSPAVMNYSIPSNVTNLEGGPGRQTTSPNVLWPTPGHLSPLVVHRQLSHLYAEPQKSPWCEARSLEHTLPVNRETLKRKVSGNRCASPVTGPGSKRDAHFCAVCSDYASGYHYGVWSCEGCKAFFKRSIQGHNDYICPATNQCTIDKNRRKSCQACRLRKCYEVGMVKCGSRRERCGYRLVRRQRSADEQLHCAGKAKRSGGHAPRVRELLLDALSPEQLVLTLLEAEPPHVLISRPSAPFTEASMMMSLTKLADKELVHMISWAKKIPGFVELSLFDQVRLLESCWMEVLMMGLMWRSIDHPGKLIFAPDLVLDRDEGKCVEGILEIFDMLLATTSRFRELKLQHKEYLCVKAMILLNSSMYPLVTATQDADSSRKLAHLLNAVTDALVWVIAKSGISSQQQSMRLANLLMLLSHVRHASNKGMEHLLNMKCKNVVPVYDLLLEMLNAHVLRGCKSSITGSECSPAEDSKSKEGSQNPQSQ

CC1=NN(c2cc(Cl)c(S(=O)(=O)O)cc2Cl)C(=O)C1N=Nc1ccc(S(=O)(=O)O)cc1 (stereo unspecified)
active: [5] 61.1 µM
not listed: [15] | [16] | [17] | [18] | [19] | [20]
inactive: all other assays above

Cc1nc(N)nc(N)c1-c1ccc(Cl)c(Cl)c1
active: [17] 2.66 µM
inactive: [15] | [16] | [18] | [5] | [6] | [8] | [9] | [12] | [13] | [14]

CCOC(=O)c1ccccc1O
not listed: [1] | [6] | [7] | [10] | [12] | [18] | [20]
inactive: all other assays above

CN1CCN(C2=Nc3ccccc3Oc3ccc(Cl)cc32)CC1
not listed: [1] | [4] | [6] | [7] | [12] | [13] | [14] | [20]
inactive: all other assays above

COc1cc(Cl)ccc1Cl
not listed: [1] | [18] | [20]
inactive: all other assays above

CCc1cc2cc(OC)c(OC)cc2c(Cc2ccccc2)n1
active: [7] 16.8 µM
not listed: [1] | [9] | [13] | [14] | [19]
inactive: all other assays above

Cc1c(C(=O)NCCO)[n+](=O)c2ccccc2n1[O-]
not listed: [1] | [9] | [18]
inactive: all other assays above

CCCCc1ccc2nc(NC(=O)OC)[nH]c2c1
active: [7] 4.22 µM
not listed: [1] | [3] | [4] | [8] | [9] | [16]
inactive: all other assays above

COC(=O)N[C@H](C(=O)N[C@@H](Cc1ccccc1)[C@@H](O)CN(Cc1ccc(-c2ccccn2)cc1)NC(=O)[C@@H](NC(=O)OC)C(C)(C)C)C(C)(C)C
not listed: [1] | [9] | [20]
inactive: all other assays above

CN(C)CCOc1ccccc1Cc1ccccc1
inactive: [15] | [19] | [16] | [3] | [10] | [11] | [12] | [13] | [14]
active: [17] 26.6 µM | [4] 29.8 µM

O=C(CCCl)NCc1ccccc1
not listed: [1] | [9] | [20]
inactive: all other assays above

CCCCCCCCCC/C=C/C#N
not listed: [1] | [9] | [15] | [20]
inactive: all other assays above

CCCCCCCCCC#N
not listed: [1] | [7] | [8] | [9] | [19] | [20]
inactive: all other assays above

CC(C)CCCCCCc1ccc(OCCOCCO)cc1
not listed: [1] | [13] | [14]
inactive: all other assays above

N#CSCC(=O)O
not listed: [1] | [6] | [13] | [14] | [15]
inactive: all other assays above

CC(=O)OC(C)OC(C)=O
active: [6] 50 µM
not listed: [1] | [8] | [18]
inactive: all other assays above

COc1cc(N)c(Cl)cc1C(=O)NC1CCN(Cc2ccccc2)CC1
not listed: [1] | [4] | [5] | [9] | [17] | [20]
inactive: all other assays above
